Results published in ChEMBL document CHEMBL1961873, “Compounds: GSK PKIS; Assays: Nanosyn kinase panel” (2012).

How the values were obtained:
[1] = biological target: Ribosomal protein S6 kinase alpha-6 (Homo sapiens) (UniProt Q9UK32); settings: at 1 µM;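 further: each value is a mean inhibition of RSK4 from a GSK PKIS panel screen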
[2] = biological target: T1, Serine/threonine-protein kinase Sgk1 (Homo sapiens) (UniProt O00141); settings: at 0.1 µM
T1 sequence (whole entry): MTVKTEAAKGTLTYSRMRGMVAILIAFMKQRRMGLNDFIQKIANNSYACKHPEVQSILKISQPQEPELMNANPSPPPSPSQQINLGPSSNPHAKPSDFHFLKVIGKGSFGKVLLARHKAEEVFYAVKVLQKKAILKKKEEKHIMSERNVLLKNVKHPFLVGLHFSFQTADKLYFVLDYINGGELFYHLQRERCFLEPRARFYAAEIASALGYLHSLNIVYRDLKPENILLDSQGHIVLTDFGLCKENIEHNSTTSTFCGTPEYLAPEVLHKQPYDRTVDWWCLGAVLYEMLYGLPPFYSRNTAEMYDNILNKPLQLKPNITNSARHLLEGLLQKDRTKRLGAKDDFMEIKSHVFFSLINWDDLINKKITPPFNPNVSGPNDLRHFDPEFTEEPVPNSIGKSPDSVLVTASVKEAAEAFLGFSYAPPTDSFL

[3] = biological target: T1, Serine/threonine-protein kinase Sgk1 (Homo sapiens); settings: at 1 µM
[4] = biological target: T2, Serine/threonine-protein kinase Sgk2 (Homo sapiens) (UniProt Q9HBY8); settings: at 0.1 µM
T2 sequence (whole entry): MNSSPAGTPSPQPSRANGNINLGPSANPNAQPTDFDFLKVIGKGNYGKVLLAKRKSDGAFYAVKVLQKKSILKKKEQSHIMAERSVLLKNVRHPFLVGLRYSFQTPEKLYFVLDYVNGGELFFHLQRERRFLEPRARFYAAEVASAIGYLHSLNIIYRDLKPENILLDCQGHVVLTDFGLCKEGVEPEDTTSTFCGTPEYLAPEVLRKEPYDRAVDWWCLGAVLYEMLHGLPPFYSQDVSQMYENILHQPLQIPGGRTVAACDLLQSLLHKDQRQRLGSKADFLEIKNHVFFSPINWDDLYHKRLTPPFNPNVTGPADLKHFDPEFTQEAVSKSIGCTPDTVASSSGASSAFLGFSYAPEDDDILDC

[5] = biological target: T2, Serine/threonine-protein kinase Sgk2 (Homo sapiens); settings: at 1 µM
[6] = biological target: T3, Serine/threonine-protein kinase Sgk3 (Homo sapiens) (UniProt Q96BR1); settings: at 0.1 µM
T3 sequence (whole entry): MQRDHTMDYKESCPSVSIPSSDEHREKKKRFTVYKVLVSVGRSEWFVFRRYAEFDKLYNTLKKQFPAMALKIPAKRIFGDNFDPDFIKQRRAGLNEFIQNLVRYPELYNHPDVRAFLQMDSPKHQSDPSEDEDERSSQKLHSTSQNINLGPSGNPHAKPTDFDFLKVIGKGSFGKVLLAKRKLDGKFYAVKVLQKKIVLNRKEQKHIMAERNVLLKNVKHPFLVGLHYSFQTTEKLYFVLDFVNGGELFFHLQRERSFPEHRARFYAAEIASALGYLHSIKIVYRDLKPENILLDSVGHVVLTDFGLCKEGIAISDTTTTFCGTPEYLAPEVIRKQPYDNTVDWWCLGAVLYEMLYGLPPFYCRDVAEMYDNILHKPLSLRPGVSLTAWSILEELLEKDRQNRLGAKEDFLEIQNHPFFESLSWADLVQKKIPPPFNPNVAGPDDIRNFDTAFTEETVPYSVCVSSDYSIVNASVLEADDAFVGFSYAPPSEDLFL

[7] = biological target: T3, Serine/threonine-protein kinase Sgk3 (Homo sapiens); settings: at 1 µM
[8] = biological target: 5'-AMP-activated protein kinase catalytic subunit alpha-1 (Homo sapiens) (UniProt Q13131); settings: at 0.1 µM
Sequence of 5'-AMP-activated protein kinase catalytic subunit alpha-1 (Homo sapiens) (Q13131 whole entry, looked up): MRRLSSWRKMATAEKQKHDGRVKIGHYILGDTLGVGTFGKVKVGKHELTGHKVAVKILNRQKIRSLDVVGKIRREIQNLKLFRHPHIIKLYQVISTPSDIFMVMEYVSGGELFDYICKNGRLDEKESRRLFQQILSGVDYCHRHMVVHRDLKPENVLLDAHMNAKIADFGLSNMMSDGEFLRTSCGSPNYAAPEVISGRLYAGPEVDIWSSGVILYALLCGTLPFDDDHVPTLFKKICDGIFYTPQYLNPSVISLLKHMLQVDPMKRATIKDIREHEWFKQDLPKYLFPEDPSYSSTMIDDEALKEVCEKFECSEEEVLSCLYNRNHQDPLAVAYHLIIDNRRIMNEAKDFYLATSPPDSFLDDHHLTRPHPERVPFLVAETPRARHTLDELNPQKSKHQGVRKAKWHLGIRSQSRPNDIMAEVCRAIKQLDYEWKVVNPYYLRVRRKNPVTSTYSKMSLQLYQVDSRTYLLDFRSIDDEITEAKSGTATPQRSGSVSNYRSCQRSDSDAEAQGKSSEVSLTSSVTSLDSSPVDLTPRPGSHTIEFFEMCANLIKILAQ

[9] = biological target: 5'-AMP-activated protein kinase catalytic subunit alpha-1 (Homo sapiens) (UniProt Q13131); settings: at 1 µM
[10] = biological target: 5'-AMP-activated protein kinase catalytic subunit alpha-2 (Homo sapiens) (UniProt P54646); settings: at 0.1 µM
Sequence of 5'-AMP-activated protein kinase catalytic subunit alpha-2 (Homo sapiens) (P54646 whole entry, looked up): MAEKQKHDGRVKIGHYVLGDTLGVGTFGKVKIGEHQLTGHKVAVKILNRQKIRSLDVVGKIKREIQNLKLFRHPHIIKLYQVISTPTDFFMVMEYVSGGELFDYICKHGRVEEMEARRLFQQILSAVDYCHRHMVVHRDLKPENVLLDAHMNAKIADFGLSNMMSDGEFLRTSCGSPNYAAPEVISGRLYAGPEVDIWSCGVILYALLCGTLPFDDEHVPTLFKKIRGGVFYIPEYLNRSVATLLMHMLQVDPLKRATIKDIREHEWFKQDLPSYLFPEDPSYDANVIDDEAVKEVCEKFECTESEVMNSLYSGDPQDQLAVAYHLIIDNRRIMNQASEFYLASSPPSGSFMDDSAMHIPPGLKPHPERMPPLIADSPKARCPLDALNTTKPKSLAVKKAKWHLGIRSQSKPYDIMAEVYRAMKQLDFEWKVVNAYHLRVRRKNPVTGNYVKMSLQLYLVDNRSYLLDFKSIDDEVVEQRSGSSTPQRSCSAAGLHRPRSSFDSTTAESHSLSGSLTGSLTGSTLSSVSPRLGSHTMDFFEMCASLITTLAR

[11] = biological target: 5'-AMP-activated protein kinase catalytic subunit alpha-2 (Homo sapiens) (UniProt P54646); settings: at 1 µM
[12] = biological target: T4, NUAK family SNF1-like kinase 1 (Homo sapiens) (UniProt O60285); settings: at 0.1 µM
T4 sequence (whole entry): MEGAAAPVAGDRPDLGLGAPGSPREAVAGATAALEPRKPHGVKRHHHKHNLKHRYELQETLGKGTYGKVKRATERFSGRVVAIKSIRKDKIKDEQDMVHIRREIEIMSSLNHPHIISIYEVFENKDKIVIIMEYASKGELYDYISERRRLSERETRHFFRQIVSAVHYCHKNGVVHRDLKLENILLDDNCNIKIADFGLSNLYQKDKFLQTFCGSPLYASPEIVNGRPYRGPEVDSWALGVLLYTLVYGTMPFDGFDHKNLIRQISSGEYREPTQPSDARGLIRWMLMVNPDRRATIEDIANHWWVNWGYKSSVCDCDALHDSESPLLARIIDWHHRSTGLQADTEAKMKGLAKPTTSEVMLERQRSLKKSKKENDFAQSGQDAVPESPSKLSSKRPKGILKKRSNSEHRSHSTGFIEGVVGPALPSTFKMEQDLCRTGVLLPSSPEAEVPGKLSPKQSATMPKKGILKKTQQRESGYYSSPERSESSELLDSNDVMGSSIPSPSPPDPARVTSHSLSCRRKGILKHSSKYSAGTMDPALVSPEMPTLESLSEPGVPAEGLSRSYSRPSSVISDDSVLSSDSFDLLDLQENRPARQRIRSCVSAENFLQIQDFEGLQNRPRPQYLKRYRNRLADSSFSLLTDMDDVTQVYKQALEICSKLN

[13] = biological target: T4, NUAK family SNF1-like kinase 1 (Homo sapiens); settings: at 1 µM
[14] = biological target: T5, Serine/threonine-protein kinase BRSK1 (Homo sapiens) (UniProt Q8TDC3); settings: at 0.1 µM
T5 sequence (whole entry): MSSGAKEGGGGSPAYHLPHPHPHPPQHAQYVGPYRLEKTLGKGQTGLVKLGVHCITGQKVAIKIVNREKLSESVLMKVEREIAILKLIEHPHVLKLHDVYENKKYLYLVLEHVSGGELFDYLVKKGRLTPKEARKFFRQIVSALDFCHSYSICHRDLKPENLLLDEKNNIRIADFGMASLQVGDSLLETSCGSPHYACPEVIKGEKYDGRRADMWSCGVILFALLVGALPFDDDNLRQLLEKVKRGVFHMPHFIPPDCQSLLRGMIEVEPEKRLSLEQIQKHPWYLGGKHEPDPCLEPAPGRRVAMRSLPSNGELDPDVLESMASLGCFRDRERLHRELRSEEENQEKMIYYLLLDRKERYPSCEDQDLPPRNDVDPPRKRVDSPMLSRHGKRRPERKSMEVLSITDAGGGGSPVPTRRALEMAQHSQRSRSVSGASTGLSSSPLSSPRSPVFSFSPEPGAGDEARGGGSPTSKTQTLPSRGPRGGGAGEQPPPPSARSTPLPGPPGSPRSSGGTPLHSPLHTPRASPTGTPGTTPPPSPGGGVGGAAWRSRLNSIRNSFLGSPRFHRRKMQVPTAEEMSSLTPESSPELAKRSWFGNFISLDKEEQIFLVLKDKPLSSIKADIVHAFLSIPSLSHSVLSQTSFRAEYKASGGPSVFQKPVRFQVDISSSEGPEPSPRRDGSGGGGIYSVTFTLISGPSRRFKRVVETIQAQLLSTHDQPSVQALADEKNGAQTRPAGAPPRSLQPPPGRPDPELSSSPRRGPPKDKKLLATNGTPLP

[15] = biological target: T5, Serine/threonine-protein kinase BRSK1 (Homo sapiens); settings: at 1 µM
[16] = biological target: T6, Serine/threonine-protein kinase BRSK2 (Homo sapiens) (UniProt Q8IWQ3); settings: at 0.1 µM
T6 sequence (whole entry): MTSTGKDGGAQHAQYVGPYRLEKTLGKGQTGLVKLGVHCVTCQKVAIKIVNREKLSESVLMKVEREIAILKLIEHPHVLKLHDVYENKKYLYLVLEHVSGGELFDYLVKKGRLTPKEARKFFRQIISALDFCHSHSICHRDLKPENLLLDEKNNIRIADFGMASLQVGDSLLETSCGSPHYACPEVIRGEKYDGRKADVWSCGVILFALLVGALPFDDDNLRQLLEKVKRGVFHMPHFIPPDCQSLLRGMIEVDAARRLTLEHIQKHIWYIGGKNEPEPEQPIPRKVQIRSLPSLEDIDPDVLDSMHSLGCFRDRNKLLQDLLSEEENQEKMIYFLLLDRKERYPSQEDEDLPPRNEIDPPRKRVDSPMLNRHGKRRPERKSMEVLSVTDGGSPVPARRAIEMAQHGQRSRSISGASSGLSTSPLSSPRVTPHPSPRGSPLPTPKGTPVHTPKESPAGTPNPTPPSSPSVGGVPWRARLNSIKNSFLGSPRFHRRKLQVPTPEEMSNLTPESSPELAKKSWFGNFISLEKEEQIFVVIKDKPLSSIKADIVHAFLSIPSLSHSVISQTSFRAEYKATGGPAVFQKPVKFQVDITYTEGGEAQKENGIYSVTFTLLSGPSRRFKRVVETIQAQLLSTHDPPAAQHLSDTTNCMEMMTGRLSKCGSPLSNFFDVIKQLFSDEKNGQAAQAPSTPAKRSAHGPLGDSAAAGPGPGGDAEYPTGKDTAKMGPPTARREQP

[17] = biological target: T6, Serine/threonine-protein kinase BRSK2 (Homo sapiens); settings: at 1 µM
[18] = biological target: Calcium/calmodulin-dependent protein kinase type 1D (Homo sapiens) (UniProt Q8IU85); settings: at 0.1 µM
Sequence of Calcium/calmodulin-dependent protein kinase type 1D (Homo sapiens) (Q8IU85 whole entry, looked up): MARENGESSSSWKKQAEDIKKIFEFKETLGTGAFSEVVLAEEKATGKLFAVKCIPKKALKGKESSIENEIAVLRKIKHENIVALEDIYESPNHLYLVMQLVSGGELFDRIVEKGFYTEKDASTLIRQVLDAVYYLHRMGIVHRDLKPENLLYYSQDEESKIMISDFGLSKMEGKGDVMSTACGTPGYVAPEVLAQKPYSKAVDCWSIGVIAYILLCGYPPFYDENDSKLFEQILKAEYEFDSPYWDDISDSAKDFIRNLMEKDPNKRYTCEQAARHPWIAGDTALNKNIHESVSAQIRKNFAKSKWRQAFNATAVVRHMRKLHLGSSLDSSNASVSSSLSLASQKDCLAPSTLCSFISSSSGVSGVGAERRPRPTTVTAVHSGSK

[19] = biological target: Calcium/calmodulin-dependent protein kinase type 1D (Homo sapiens) (UniProt Q8IU85); settings: at 1 µM
[20] = biological target: Calcium/calmodulin-dependent protein kinase type II subunit alpha (Homo sapiens) (UniProt Q9UQM7); settings: at 0.1 µM;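 further: reported values are averages (mean inhibition of CAMK2A)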
Sequence of Calcium/calmodulin-dependent protein kinase type II subunit alpha (Homo sapiens) (Q9UQM7 whole entry): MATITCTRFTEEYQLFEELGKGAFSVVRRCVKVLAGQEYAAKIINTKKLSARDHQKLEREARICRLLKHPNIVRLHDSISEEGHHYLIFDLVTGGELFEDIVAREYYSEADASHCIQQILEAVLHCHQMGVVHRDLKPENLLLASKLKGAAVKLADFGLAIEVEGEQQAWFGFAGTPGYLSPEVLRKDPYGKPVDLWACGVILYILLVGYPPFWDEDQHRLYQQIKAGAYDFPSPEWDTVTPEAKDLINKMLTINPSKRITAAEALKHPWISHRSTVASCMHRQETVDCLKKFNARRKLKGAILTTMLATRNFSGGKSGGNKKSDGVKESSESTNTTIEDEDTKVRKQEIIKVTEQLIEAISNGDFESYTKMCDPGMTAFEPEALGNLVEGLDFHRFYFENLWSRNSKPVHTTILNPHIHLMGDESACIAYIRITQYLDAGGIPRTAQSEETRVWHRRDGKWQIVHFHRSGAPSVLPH

Sequence of Ribosomal protein S6 kinase alpha-6 (Homo sapiens) (Q9UK32 whole entry): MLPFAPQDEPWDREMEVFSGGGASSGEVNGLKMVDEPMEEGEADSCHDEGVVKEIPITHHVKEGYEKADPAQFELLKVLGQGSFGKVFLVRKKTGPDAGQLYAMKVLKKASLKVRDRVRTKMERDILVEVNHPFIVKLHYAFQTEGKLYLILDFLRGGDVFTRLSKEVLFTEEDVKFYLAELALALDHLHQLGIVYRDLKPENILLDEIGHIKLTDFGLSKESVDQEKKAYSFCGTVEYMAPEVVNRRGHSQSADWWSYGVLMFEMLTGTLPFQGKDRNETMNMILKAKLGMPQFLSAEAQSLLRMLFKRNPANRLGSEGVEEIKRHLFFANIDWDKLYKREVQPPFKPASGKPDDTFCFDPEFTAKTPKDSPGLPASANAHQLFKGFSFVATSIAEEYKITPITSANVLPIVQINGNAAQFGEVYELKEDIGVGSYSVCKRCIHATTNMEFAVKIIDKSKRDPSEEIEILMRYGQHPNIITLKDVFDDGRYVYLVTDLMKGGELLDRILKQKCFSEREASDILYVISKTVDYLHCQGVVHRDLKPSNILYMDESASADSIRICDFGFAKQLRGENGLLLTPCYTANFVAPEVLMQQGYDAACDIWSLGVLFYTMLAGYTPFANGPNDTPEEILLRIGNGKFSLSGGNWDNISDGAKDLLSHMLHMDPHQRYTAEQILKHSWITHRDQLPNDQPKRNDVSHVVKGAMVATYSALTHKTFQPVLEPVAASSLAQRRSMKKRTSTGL

| SMILES | inhibition [1] | inhibition [2] | inhibition [3] | inhibition [4] | inhibition [5] | inhibition [6] | inhibition [7] | inhibition [8] | inhibition [9] | inhibition [10] | inhibition [11] | inhibition [12] | inhibition [13] | inhibition [14] | inhibition [15] | inhibition [16] | inhibition [17] | inhibition [18] | inhibition [19] | inhibition [20] |
| --- | --- | --- | --- | --- | --- | --- | --- | --- | --- | --- | --- | --- | --- | --- | --- | --- | --- | --- | --- | --- |
| NC(=O)c1sc(-n2cnc3ccccc32)cc1OCc1ccccc1Br | 5.17% | 2.26% | 2.46% | 4.32% | 4.07% | 1.99% | 2.42% | 2.42% | 4.09% | 7.19% | 4.98% | 7.8% | 29.1% | 3.67% | 8.3% | 3.06% | 17.1% | 0.13% | 2.21% | 1.7% |
| CCn1c(-c2nonc2N)nc2ccc(F)cc21 | 3.11% | 4.63% | 5.34% | 0.38% | 7.92% | 4.43% | 9.8% | 5.34% | 5.71% | 4.08% | 3.56% | 1.74% | 2.03% | 0.43% | 1.87% | 1.78% | 5.06% | 0.45% | -0.34% | 4.39% |
| Cc1ccc(C(=O)NC2CC2)cc1-c1ccc2[nH]ncc2c1 | -0.57% | -2.34% | -1.16% | -5.03% | -0.82% | -5.05% | 1.68% | -1.87% | 0.2% | 0.12% | -3.42% | 6.51% | 6.93% | 1.35% | 3.03% | 1.54% | 5.84% | -0.69% | 0.06% | -4.3% |
| CS(=O)(=O)CCNCc1nc(-c2ccc3ncnc(Nc4ccc(OCc5cccc(C(F)(F)F)c5)cc4)c3c2)cs1 | 0.37% | -0.21% | -1.85% | 3.52% | 2.19% | 1.04% | 1.17% | 1.78% | 2.03% | 3.05% | 2.15% | 0.06% | 2.2% | 2.31% | -0.57% | 0.24% | 1.3% | -0.5% | 2.37% | 1.59% |
| Cc1ccc(Nc2ccnc(Nc3cccc(C(N)=O)c3)n2)cc1O | 7.33% | 1.93% | 4.05% | 5.55% | 3.06% | 1.32% | 3.83% | 2.46% | 6.79% | 1.35% | 5.29% | 7.76% | 41.1% | 0.1% | 6.23% | 2.24% | 9.72% | 1.34% | 4.12% | 3.21% |
